The source of these data is PubChem BioAssay (NCI).

This is part of a sample that, as a whole, favours compounds with a hit. Of some 83,000 tested, about 20% had one in any assay.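 Assay: single dose, 48 h. Readout: percent growth (0 = no net growth; negative = cell death). Active: <10.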 Unmarked numbers belong to inactive results. Calls of active or inactive are those of the source.

In this assay the test system is CAKI-1 renal. The assay is described as follows: NCI-60 one-dose screen, 48 h (100 = growth as untreated, 0 = no growth, -100 = all killed). The note with it: 10 µM unless noted. How it is done: Growth inhibition of the CAKI-1 human tumor cell line is measured as a screen for anti-cancer activity. Cells are grown in 96 well plates and exposed to the test compound for 48 hours. Compounds are tested at a single concentration, which is 10^-5 M for most compounds. The reported endpoint is percent growth (GI% or GIPRCNT), where numbers from 0 - 100% represent growth inhibition, and numbers from -100% - 0 represent cell death. For example, a value of 40 represents 60% growth inhibition. A value of 0 means no net growth occurred over the course of the experiment. A value of -40 indicates 40% of cells at the beginning of the experiment died by the end of the experiment. A value of -100 means all cells are dead at the end of the experiment.
NCI-60 Human Tumor Cell Lines Screen was performed using the standard one-dose NCI protocol, which is described in more detail at https://dtp.cancer.gov/discovery_development/nci-60/default.htm.
Compounds with GIPRCNT values below 10 were considered active. Activity score was based on GIPRCNT using the following formula: […]
Score is 0 for GIPRCNT values of 100 or above, 50 for GIPRCNT values of 0, and 100 for GIPRCNT values of -100.
With `O=C(Nc1ccccc1)Oc1cccc2cccnc12`, the growth was 93.9%. As for `CN([N-]C(=O)CC(=O)[N-]N(C)C(=S)c1ccccc1)C(=S)c1ccccc1.[Cu+2]`, the growth was -94.7% (active). The value for `COc1cc(/C=C2\C(=O)N(c3c(Cl)cccc3Cl)c3ccccc32)cc(OC)c1O` was 7.23% (active); that for `CCN(CC)CCCNc1ccc(C)c2sc3ccccc3c(=O)c12` was 64.6%.

On to `N#Cc1c(O)c2c(c(O)c1C#N)C(=O)c1ccccc1C2=O`, for which the growth was 85.7%. Consider `c1ccc2cc(Cn3c(-c4ccc5ccccc5c4)[n+](Cc4ccc5ccccc5c4)c4ccccc43)ccc2c1`, for which the growth is -67.3% (active). The same measure for `O=C(CC(O)c1ccccc1)Nc1ccccn1` (stereo not given): 87.8%. As for `C[C@H]1C(=O)C23CCC1C[C@@]21O[C@@H]2C(C)(C)C=CC(=O)C23COC1=O`, the growth was 101%. With `COc1ccc(NC(=O)COc2ccccc2)c(C(N)=O)c1`, the growth is 49%.

As for `COc1ccc(/C=C2\Oc3cc(C)c(Cl)cc3C2=O)cc1OC`, the growth is 87.2%. Turning to `O=C(N/N=C/c1ccc(OC(F)F)c(OC2CCCC2)c1)c1cnn2c1NC(c1ccccc1)C2` (stereo not given), the growth is 62.6%. With `CCCCC1COc2cccc3c(SCC(=O)N(C)c4cccc5ccccc45)cc[n+]1c23` (stereo not given), the growth is 98.7%. As to `COc1cc(-c2nc3ccccc3o2)cc(CN2CCN(c3ccccc3)CC2)c1O`, the growth was 84.9%. On to `NC1=NC(c2ccccc2OS(=O)(=O)c2ccc(Br)cc2)n2c(nc3ccccc32)N1` (stereo not given), for which the growth is 104%.

`CCCOC(=O)c1ccc2c(c1)[N+](=O)C(C(=O)c1ccccc1)=C(C(F)(F)F)[N+]2=O`: the growth is -92.5% (active). Regarding `COc1ccc(Nc2nc(NCCNc3ccnc4cc(Cl)ccc34)nc(N3CCOCC3)n2)cc1`, the growth is 80.2%. Turning to `Fc1c[c-]c(-c2ccccn2)c(F)c1.Fc1c[c-]c(-c2ccccn2)c(F)c1.[Cl][Pt+].[Cl][Pt+].c1ccc([PH+](C[PH+](c2ccccc2)c2ccccc2)c2ccccc2)cc1`, the growth was 41.4%. The same measure for `O=C(NC1CC1)c1cc2n(n1)CC(c1ccccc1)N2` (stereo not given): 91.4%.

Regarding `CCN(CC)c1ccc2c(c1)OS(=O)(=O)N=C2`, the growth is 94.7%.

Consider `N#CC1=C(N)Oc2cc(N)ccc2C1c1ccc(F)cc1` (stereo not given), for which the growth is 62.6%. On to `O=C(O)CCN1CCN(c2cccc(Cl)c2)CC1`, for which the growth was 87.6%. On to `Brc1ccc(SCN(CSc2ccc(Br)cc2)Cc2ccccc2)cc1`, for which the growth is 73%.

Turning to `Nc1cccc2c(=S)c3ccccc3[nH]c12`, the growth was 77.1%. Regarding `CS(=O)(=O)Nc1cccc(C(=O)NCc2ccc(N3CCOCC3)cc2)c1`, the growth was 101%. `NC(=S)N/N=C1\c2ccccc2-c2c(F)c(F)c(F)c(F)c21`: the growth is 78.3%. As to `Cc1ccc(C(=O)Nc2ccccc2N)cc1`, the growth was 93.7%. Turning to `Cc1ccc(N=c2nc3sc4c(C)ccc(C)c4n3c(N)c2C#N)cc1`, the growth was 88.4%.

As for `CC(C)NCC(O)COc1ccc(CCOCC2CC2)cc1` (stereo not given), the growth is 99.3%. As for `Cc1c(C)n(CC(O)CNC2CCCCC2C)c2ccccc12` (stereo not given), the growth is -38.7% (active). Take `O=C(NCc1ccc(F)cc1)C1CN(c2ccc(Cl)cc2)N(c2ccc(Cl)cc2)C1=O` (stereo not given): the growth is 57.6%.

Consider `COC(=O)[C@@H]1CCCN1C(=O)[C@@H]1CCCN1C(=O)[C@@H](Cc1c[nH]c2ccccc12)NC(=S)Nc1cc(C(F)(F)F)cc(C(F)(F)F)c1`, for which the growth is 56.9%. Take `Brc1ccc(Br)nn1`: the growth was -92.3% (active).

On to `Cc1nc2cc(Nc3nc(NCCO)nc(Nc4ccc(F)cc4)n3)ccc2n1Cc1ccccc1`, for which the growth was 100%. As for `FC(F)(F)Oc1ccc2c(c1)C[C@H]1C[C@@H](c3ccoc3)N2O1`, the growth was 82.6%. On to `COC1(OC)C2(Cl)C=C(c3ccccc3)C1(Cl)C(Cl)=C2Cl` (stereo not given), for which the growth was 92.7%.

Regarding `COc1ccc(-c2[nH]ncc2Nc2cc(OC)c(OC)c(OC)c2)cc1`, the growth is 36.1%. Consider `CCN(CC)c1ccc(/C=C(\C#N)c2cc3ccccc3[nH]2)cc1`, for which the growth was 41.6%. As for `O=C1C2CC3C(CC2C(=O)[N]1[Sn]([c]1ccccc1)([c]1ccccc1)[c]1ccccc1)C1(Cl)C(Cl)=C(Cl)C3(Cl)C1(Cl)Cl` (stereo not given), the growth is -92.8% (active). The value for `CON=C1C[C@]2(C[C@@H]3C[C@@H](C/C=C(\C)C[C@@H](C)/C=C/C=C4\CO[C@@H]5[C@H](O)C(C)=C[C@@H](C(=O)O3)[C@]45O)O2)O[C@H](/C(C)=C/C(C)C)[C@H]1C` was 44.8%; that for `O=C1C(Cl)=C(NCCCN2CCOCC2)C(=O)c2ccccc21` was 102%.
